± gives the standard deviation.
Legend:
Assay in all cases: peptide microarray binding signal (635 nm), min-max normalized on array (fraction of array maximum); higher = stronger binding
[1] = biological target: T1, HaloTag-ATRX ADD domain (163-292)
T1 chain: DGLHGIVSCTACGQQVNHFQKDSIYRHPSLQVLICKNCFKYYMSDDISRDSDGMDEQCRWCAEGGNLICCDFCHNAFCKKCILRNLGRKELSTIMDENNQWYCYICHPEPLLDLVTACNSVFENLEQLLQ
Outline: (§1)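 Arrays carried histone 13-mer peptide–cellulose conjugates printed in triplicate on nitrocellulose alongside a Cy3 tracer. After overnight blocking at 4°C, they were incubated for 1 h at 4°C with biotin-labelled HaloTag reader fusions (10 nM to 1 μM) plus streptavidin-Alexa Fluor 647, or with rabbit histone antibodies (1:10,000 to 1:2,000) plus anti-rabbit Alexa 647. Scanning on an Axon GenePix 4000B used 635 nm for signal and 532 nm for misprints. The binding signal reported is each triplicate's mean spot intensity after per-library min-max scaling.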

[2] = biological target: HaloTag-ING2 PHD (mouse Ing2 200-280)
Outline: as §1

[3] = biological target: anti-H3K4me3 antibody ab8580
Outline: as §1

[4] = biological target: anti-H3K9me3 antibody ab8898
Outline: as §1

[5] = peptide region: H3 30-42, peptide modifications: H3K36me2 H3K37me1, binder concentration: 1:2,000 dilution
[6] = peptide region: H3 30-42, peptide modifications: H3K36me2 H3K37me1, binder concentration: 1:10,000 dilution
[7] = peptide region: H3 30-42, peptide modifications: H3K36ac H3K37me1, binder concentration: 1:2,000 dilution
[8] = peptide region: H3 30-42, peptide modifications: H3K36ac H3K37me1, binder concentration: 1:10,000 dilution
[9] = peptide region: H3 30-42, peptide modifications: H3K36me3 H3K37ac, binder concentration: 1:2,000 dilution
[10] = peptide region: H3 30-42, peptide modifications: H3K36me3 H3K37ac, binder concentration: 1:10,000 dilution
[11] = peptide region: H3 20-32, peptide modifications: H3T22ph, binder concentration: 1:2,000 dilution
[12] = peptide region: H3 20-32, peptide modifications: H3T22ph, binder concentration: 1:10,000 dilution
[13] = peptide region: H3 20-32, peptide modifications: H3T22ph H3K23me3, binder concentration: 1:2,000 dilution
[14] = peptide region: H3 20-32, peptide modifications: H3T22ph H3K23me3, binder concentration: 1:10,000 dilution

PATGGVKKPHRYR [H3 30-42 P A T G G V Kme2 Kme P H R Y R]
peptide microarray binding signal ([1]; peptide region: H3 30-42, peptide modifications: H3K36me2 H3K37me1, binder concentration: 50 nM): 0.00476 ± 8.1e-05
peptide microarray binding signal ([1]; peptide region: H3 30-42, peptide modifications: H3K36me2 H3K37me1, binder concentration: 500 nM): 0.0141 ± 0.0045
peptide microarray binding signal ([2]; peptide region: H3 30-42, peptide modifications: H3K36me2 H3K37me1, binder concentration: 10 nM): 0.00913 ± 0.0015
peptide microarray binding signal ([2]; peptide region: H3 30-42, peptide modifications: H3K36me2 H3K37me1, binder concentration: 100 nM): 0.00376 ± 0.0011
peptide microarray binding signal [3, 5]: 0.000774 ± 0.00022
peptide microarray binding signal [3, 6]: 0.00622 ± 0.002
peptide microarray binding signal [4, 5]: 0.00214 ± 0.00062
peptide microarray binding signal [4, 6]: 0.00208 ± 0.00019

PATGGVKKPHRYR [H3 30-42 P A T G G V Kac Kme P H R Y R]
peptide microarray binding signal ([1]; peptide region: H3 30-42, peptide modifications: H3K36ac H3K37me1, binder concentration: 50 nM): 0.00235 ± 2.8e-05
peptide microarray binding signal ([1]; peptide region: H3 30-42, peptide modifications: H3K36ac H3K37me1, binder concentration: 500 nM): 0.00586 ± 0.00013
peptide microarray binding signal ([2]; peptide region: H3 30-42, peptide modifications: H3K36ac H3K37me1, binder concentration: 10 nM): 0.00418 ± 0.00019
peptide microarray binding signal ([2]; peptide region: H3 30-42, peptide modifications: H3K36ac H3K37me1, binder concentration: 100 nM): 0.0056 ± 0.00056
peptide microarray binding signal [3, 7]: 0.00253 ± 0.00052
peptide microarray binding signal [3, 8]: 0.00177 ± 5.8e-05
peptide microarray binding signal [4, 7]: 0.0165 ± 0.003
peptide microarray binding signal [4, 8]: 0.00265 ± 6.2e-05

PATGGVKKPHRYR [H3 30-42 P A T G G V Kme3 Kac P H R Y R]
peptide microarray binding signal ([1]; peptide region: H3 30-42, peptide modifications: H3K36me3 H3K37ac, binder concentration: 50 nM): 0.00197 ± 6.4e-05
peptide microarray binding signal ([1]; peptide region: H3 30-42, peptide modifications: H3K36me3 H3K37ac, binder concentration: 500 nM): 0.00643 ± 0.0006
peptide microarray binding signal ([2]; peptide region: H3 30-42, peptide modifications: H3K36me3 H3K37ac, binder concentration: 10 nM): 0.00603 ± 7.6e-05
peptide microarray binding signal ([2]; peptide region: H3 30-42, peptide modifications: H3K36me3 H3K37ac, binder concentration: 100 nM): 0.00128 ± 0.00011
peptide microarray binding signal [3, 9]: 0.000566 ± 6.2e-05
peptide microarray binding signal [3, 10]: 0.00856 ± 0.0042
peptide microarray binding signal [4, 9]: 0.0143 ± 0.0012
peptide microarray binding signal [4, 10]: 0.00617 ± 0.0014

LATKAARKSAPAT [H3 20-32 L A Tph K A A R K S A P A T]
peptide microarray binding signal ([1]; peptide region: H3 20-32, peptide modifications: H3T22ph, binder concentration: 50 nM): 0.00339 ± 3.7e-05
peptide microarray binding signal ([1]; peptide region: H3 20-32, peptide modifications: H3T22ph, binder concentration: 500 nM): 0.00638 ± 0.00025
peptide microarray binding signal ([2]; peptide region: H3 20-32, peptide modifications: H3T22ph, binder concentration: 10 nM): 0.0046 ± 6.2e-05
peptide microarray binding signal ([2]; peptide region: H3 20-32, peptide modifications: H3T22ph, binder concentration: 100 nM): 0.00772 ± 0.00064
peptide microarray binding signal [3, 11]: 0.001548 ± 1.2e-05
peptide microarray binding signal [3, 12]: 0.00194 ± 3.1e-05
peptide microarray binding signal [4, 11]: 0.00068 ± 2.1e-05
peptide microarray binding signal [4, 12]: 0.00115 ± 2e-05

LATKAARKSAPAT [H3 20-32 L A Tph Kme3 A A R K S A P A T]
peptide microarray binding signal ([1]; peptide region: H3 20-32, peptide modifications: H3T22ph H3K23me3, binder concentration: 50 nM): 0.00577 ± 0.00039
peptide microarray binding signal ([1]; peptide region: H3 20-32, peptide modifications: H3T22ph H3K23me3, binder concentration: 500 nM): 0.0105 ± 0.00049
peptide microarray binding signal ([2]; peptide region: H3 20-32, peptide modifications: H3T22ph H3K23me3, binder concentration: 10 nM): 0.0219 ± 0.0024
peptide microarray binding signal ([2]; peptide region: H3 20-32, peptide modifications: H3T22ph H3K23me3, binder concentration: 100 nM): 0.026 ± 0.0027
peptide microarray binding signal [3, 13]: 0.0775 ± 0.0084
peptide microarray binding signal [3, 14]: 0.0633 ± 0.0092
peptide microarray binding signal [4, 13]: 0.0523 ± 0.0034
peptide microarray binding signal [4, 14]: 0.0244 ± 0.0027

Reference: the supplement of paper PMC4022240
